Shown is part of a subset that was picked to be rich in hits.
AMA1-RON2 inh = AMA1-RON2 (P. falciparum) interaction inhibition | AlphaScreen AMA1-biotinylated RON2 peptide binding | Potency, µM (titrated, usually from 58.2 µM), for the others: at the highest dose activity change, negative = inhibition, hits mostly inhibitors | actives 0.2% (n = 360,000) | AID 720542; active means well fitted inhibition curve with a large enough effect; inconclusive means small, poorly fitted or top-dose-only effect; inactive means no such curve, though single readings can be large or run the other way;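 further: potency means the concentration at half of the fitted maximal effect; 0% = vehicle wells and -100% = peptide control; nearly all actives have a fitted effect of over 45% in size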
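AMA1 (3D7) with his tag at 25 nM final met compounds first, then biotinylated RON2 peptide at 25 nM; detection used donor plus acceptor beads, 10 µg/mL apiece, read by AlphaScreen after 30 min at room temperature.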
Shiga inhibitor = Shiga toxin inhibition | Vero cells, Shiga toxin protein synthesis inhibition reporter | inhibition, % at 38.7 µM | actives 9.2% (n = 290,000) | AID 2315; in the data active means inhibition mostly above about 28%, no sharp cut-off; inactive means mostly below about 43%; further: 0% is about no effect
LASV entry inh = inhibitors of Lassa virus binding or cell entry; actives 1.2% (n = 300,000); Lassa virus pseudotype entry inhibition, cell reporter; Potency, µM (highest dose often 37.9 µM), without a hit: at the top dose activity change, negative = inhibition, most hits filed as inhibitors; calls by dose curve; tested in HEK293 cells; further: potency means the concentration at half of the fitted maximal effect; on the % scale 0 is the no-effect control and ±100 the full control effect; nearly all actives have a fitted effect of over 50% in size
Marburg entry inh = inhibitors of Marburg virus binding or cell entry; Marburg virus pseudotyped entry inhibition, cell reporter; Potency, µM (doses to about 37.8 µM), for the others: top-dose activity change, negative = inhibition, most hits filed as inhibitors; actives 1.8% (n = 300,000); AID 540276; calls by dose curve; tested in HEK293 cells; further: potency means the concentration at half of the fitted maximal effect; on the % scale 0 is the no-effect control and ±100 the full control effect
CHX counter = counter-screen for Shiga toxin inhibitors: cycloheximide protein synthesis inhibition | cell reporter, cycloheximide protein synthesis inhibition counterscreen | max response, % | actives 12% (n = 300,000); in the data active means max response mostly above about 13%, no sharp cut-off; inactive means mostly below about 14%; further: read at 38.3 µM for the half of the compounds with a filed dose; 0% is about no effect
The depositor's hits bear a star; ? = inconclusive; nt = no result shown; [ ] = dose if it differs, or a comment.

SMILES	AMA1-RON2 inh	Shiga inhibitor	LASV entry inh	Marburg entry inh	CHX counter
CCN(CC)S(=O)(=O)c1cc(OC)c(C)cc1C	-3%	-3	15%[46.1 µM]	-3%[46.1 µM]	-3
CCc1nc(SCc2nc3ccccc3[nH]2)c2oc3ccccc3c2n1	-2%	8	-8%	?	14*
CCc1ccc(CNc2ccc3c(c2)ncn3CC)cc1	?	86*	?	?	53*
Cc1ccc(S(=O)(=O)C2CS(=O)(=O)CC2O)cc1 (stereo unspecified)	33%	12	7%	19%	-6
CCOC(=O)c1sc2cccc(F)c2c1S(=O)(=O)N1CCN(c2cccc(Cl)c2)CC1	nt	nt	-21%[46.1 µM]	nt	nt
Cc1ccc2oc(=O)c3cnn(CC(=O)N(C)c4ccc(F)cc4)c3c2c1	nt	nt	0%[46.1 µM]	5%[46.1 µM]	nt
Cc1ccc(C(=O)OCC(=O)NCCNC(=O)COC(=O)c2ccc(C)s2)s1	-6%	nt	0%	-10%[46.1 µM]	nt
S=C(NCc1cccs1)Nc1ccccc1Cl	7%	44*	-2%	0%	24*
CC(C)(C)N1C(=O)c2ccc(C(=O)Nc3ccc(O)cc3)cc2C1=O	-4%	46*	-16%	?	23*
CC/C(=N\Nc1nncc2ccccc12)c1ccc(F)cc1	0%	71*	?	?	47*
COCCN1C(=NCC(C)C)NC(c2ccccc2)C(C(=O)OC)=C1C (stereo unspecified)	nt	nt	?	29%[14.2 µM]	nt
O=C(Nc1ccccc1)NC1CCCCC1	16%	49*	2%	12%	51*
COc1ccc(CNCCC(c2ccc(OC)cc2)c2ccccc2OC)cc1 (stereo unspecified)	5%	-4	-15%[46.1 µM]	?	-3
COc1ccc(CNC(=O)Cn2c(=O)oc3cc(S(=O)(=O)N4CCC(C)CC4)ccc32)cc1	nt	nt	?	7.1µM*	nt
CCSc1nnc2c(n1)OC(C)(C)Nc1ccccc1-2	29%	65*	?	12%	34*
O=C(Nc1ccnn1C1CCN(C(=O)c2ccccc2C(F)(F)F)CC1)C1CC1	0%	40	?	-1%	27*
COc1cccc(C(=O)Nc2cccc(NC(=O)c3ccccc3Cl)c2)c1	-7%	23	nt	nt	13
Nc1ncnc2c1ncn2[C@@H]1O[C@H](C(=O)NC2CC2)[C@H](O)[C@H]1O	nt	nt	nt	-11%	nt
COc1ccccc1C(=O)NNC(=O)C1CC=CCC1 (stereo unspecified)	12%	34	10%[46.1 µM]	?	25*
COc1ccccc1CNc1ccc(CNc2ncn[nH]2)cc1	0%	5	nt	nt	-1
N#Cc1cccc(-n2c(-c3ccccc3)nnc2-c2ccccc2)c1C#N	5%	24	-1%	-13%	19*
CSc1ccccc1NC(=O)c1cc(-c2cccs2)on1	-5%	56*	19%	?	15
O=C(CSc1n[nH]c(=O)n1Cc1ccco1)c1ccc(F)cc1	6%	14	nt	nt	1
Cn1ccc2c(N3CCCCCC3)cc3c(c21)C1CCC3O1 (stereo unspecified)	32µM*	nt	?	nt	nt
Cc1ccc2c(c1)cc(C(=O)NCc1ccccc1)n2C	20%	-2	?	0.63µM*	10
SMILES	AMA1-RON2 inh	Shiga inhibitor	LASV entry inh	Marburg entry inh	CHX counter
COc1ccc2cc(C(N)=O)c(=Nc3ccccc3)oc2c1	5%	24	?	27%[46.1 µM]	4
CCC(=O)C1CCCN(C(=O)CCc2nnc(C3(c4ccc(Cl)cc4)CCC3)o2)C1 (stereo unspecified)	-17%	80*	?	-8%	57*
COC(=O)c1cccc(CSc2nnc(C)s2)c1	-1%	97*	?	2%	23*
Cc1ccccc1Oc1nc(-c2ccccn2)nc2ccccc12	55%	46*	?	?	39*
COc1ccc(CNC(=O)C2Cc3c(-c4ccccc4Oc4ccccc4)ccnc3O2)cc1OC (stereo unspecified)	-16%	nt	nt	nt	nt
CCN(CC)C(C)C(=O)Nc1c2c(cc3c1CCC3)CCC2 (stereo unspecified)	10%	-5	-13%	15µM*	-6
Cc1ccc(-c2noc(C3CCCN(C(=O)c4cccc(F)c4)C3)n2)cc1 (stereo unspecified)	-3%	19	nt	nt	22*
Cc1c(/C=N\NC(=O)c2ccc(F)cc2)cnn1C	47%	27*	1%	?	16
C=CCOC(=O)N[C@@H](Cc1ccccc1)C(C(=O)OC)=C(C)NCc1ccccc1	nt	nt	nt	-11%[14.2 µM]	nt
CC(=O)N(CN1C(=O)c2ccccc2C1=O)c1ccc2c(c1)oc1ccccc12	0%	-13	0%	2%	1
COc1ccc(C)cc1N(C(=O)COc1ccccc1)c1nc2ccccc2s1	-9%	15	-17%	?	2
CCCCCCn1c(C(C)NC(=O)c2ccco2)nc2ccccc21 (stereo unspecified)	-3%	5	-24%	?	12*
CCOc1ccc(CNCc2cccnc2)cc1	7%	2	0%	17%	-1
Cc1nc2ccc(NC(=O)c3ccc4ccccc4n3)cc2s1	-7%	102*	nt	?	28*
COc1cccc(/C=N/Nc2cc(N3CCOCC3)ncn2)c1O	-41%	27	?	?	6
CN(CCc1ccccc1)C(=O)c1cc(COc2cccc(C(F)(F)F)c2)on1	23%	60*	nt	nt	23*
CCCCCC(=O)N1C[C@@H](n2cc(COC(=O)c3ccccc3)nn2)[C@H](O)C[C@H]1c1ccccc1	nt	nt	3%[46.1 µM]	nt	nt
Cc1cccnc1NC(=O)C(C)Oc1ccccc1 (stereo unspecified)	-20%	24	0%	-3%	1
Cc1ccccc1CNC(=O)c1ccc2nc(N3CCOCC3)sc2c1	-1%	14	nt	nt	2
CC1N(C)c2cc(NC(=O)c3ccco3)ccc2C1(C)C (stereo unspecified)	?	74*	?	?	44*
CC/C(=N\NC(=O)c1cc(C2CC2)[nH]n1)c1ccccc1	-6%	69*	nt	nt	15*
COc1cc(CNC(C)c2ccccc2)cc(Br)c1OCc1ccc(F)cc1 (stereo unspecified)	20%	nt	?	3.5µM*	-3
CSc1nsc(SCC(=O)Nc2ccc(C(C)=O)cc2)n1	39%	72*	11%	3%	47*
CCOC(=O)CSc1nc2ccsc2c(=O)[nH]1	-10%	-2	-10%[46.1 µM]	?	0
Cc1ccc(NC(=O)CCNC(=O)c2ccc([N+](=O)[O-])cc2)cc1S(=O)(=O)N(C)C	0%	29	?	10µM*	4

Assay outcomes from PubChem.
